# Bioassay records as filed in PubChem.
# FUS suppressor = suppressors of FUS proteinopathy in yeast; Potency, µM (doses to about 76.6 µM), hits mostly activators; S. cerevisiae FUS-expressing, growth rescue, OD600, 24 h; AID 1347120; actives 0.24% (n = 390,000);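 also: plate controls were DMSO vehicle for no effect and reference control for full effect; nearly all actives have a fitted effect of over 55% in size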
#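 Cultures pregrown in 2.5% raffinose medium are shifted to minimal medium containing 2% galactose to express toxic FUS. Compounds are tested at several concentrations. After 24hr at 30C, growth is quantified at 600 nm absorbance.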
# Abeta rescue = A-beta toxicity reversal in yeast. actives 0.063% (n = 410,000). AID 1347071. yeast expressing A-beta42, growth rescue, OD600, 48 h; response scale: 0% DMSO, 100% iron-clioquinol control. Potency, µM (titrated, usually from 46.1 µM), most hits filed as activators; also: nearly all actives have a fitted effect of over 55% in size
#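 Yeast growth medium received pinned compounds, then yeast cells expressing toxic A-beta were added; plates incubated at 30 C for 48 hr. Growth read as absorbance at 600 nm, normalized to DMSO and equimolar FeCl3 plus clioquinol controls.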
# TDP-43 yeast inh = rescues yeast growth from TDP-43 toxicity. TDP-43 expressing yeast growth rescue, BacTiter-Glo, 24 h. Potency, µM (doses to about 46.1 µM), without a hit: at the highest dose growth rescue (activation), hits mostly activators. actives 1.8% (n = 410,000). AID 652104; also: % of control where 0% means no effect; nearly all actives have a fitted effect of over 50% in size
#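 Yeast cells expressing TDP-43 under galactose induction are exposed to compounds for 24 hr at 30 deg C. BacTiter-Glo luminescence measures growth, so protective compounds score as activators.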
# aSyn yeast inh = rescues yeast growth from alpha-synuclein toxicity | Yeast expressing alpha-synuclein, growth rescue, BacTiter-Glo, 24 h | Potency, µM (doses to about 46.1 µM), for inactives: at the top dose growth rescue (activation), actives largely listed as activators | actives 0.14% (n = 370,000) | AID 652106; also: % of control where 0% means no effect; nearly all actives have a fitted effect of over 65% in size
#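 Screening used galactose-induced yeast with toxic alpha-synuclein levels, exposed to compound for 24 hr at 30 deg C. Cell growth, read with BacTiter-Glo luminescence, gave the measured signal.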
# Starred values were filed as active, the others as inactive; i = inactive; ? = inconclusive; · = no result given; ! = not active in a repeat. An excerpt weighted towards active compounds, which were near 2.1% of everything screened. Calls follow the shape of the dose curve; as a rule, active = well fitted curve in the direction sought with a large enough effect; inconclusive = small, poorly fitted or top-dose-only effect, or another doubt; inactive = no such curve, though single readings can be large; an effect the other way counts as inactive or inconclusive. Potency is read from the fitted curve at half-maximal effect.
SMILES,FUS suppressor,Abeta rescue,TDP-43 yeast inh,aSyn yeast inh
CC(C)(C)OC(=O)n1cc(-c2ccccc2)c2c(-c3ccccc3)c(O)ccc21,i,·,·,·
CCCCn1c(N)c(N(CC(C)C)C(=O)c2ccc(Cl)c(S(=O)(=O)N3CCCC3)c2)c(=O)[nH]c1=O,32µM*,i,-9%,-16%
COc1ccc(OC)c(-c2csc(NC(=O)Cn3[nH]c(=O)c4ccccc4c3=O)n2)c1,40µM*,i,-20%,-3%
NS(=O)(=O)c1ccc(N=Nc2ccc(O)c3ncccc23)cc1,i,i,?,-22%
Cc1ccccc1OCC(=O)Nc1cc(C)c(O)c(-c2nc3ccccc3o2)c1,·,·,·,-10%
COc1ccc2nc(N(Cc3cccnc3)C(=O)COc3ccccc3)sc2c1,i,i,16µM*,·
S=C(NCc1ccccc1)NCc1ccccc1Cl,i,13µM*,?,0%
COc1cc(/C=c2\[nH]c(=O)/c(=C/c3cc(OC)c(OC)c(OC)c3)[nH]c2=O)cc(OC)c1OC,·,·,·,-14%
COc1ccc(-c2csc(C(C)(O)c3cccc(OC)c3)n2)cc1 (stereo unspecified),i,i,?,15%
S=C(NCCc1ccc(Cl)cc1)NC1CCCC1,i,10µM*,21%,-14%
O=C(NCCc1ccc(Cl)cc1)c1cnc2n(c1=O)CCS2,i,i,35µM*,11%
Cc1nnc(SCc2c(Cl)cccc2Cl)s1,i,i,16µM*,9%
CCCCCCCCCCCCCCCC[n+]1ccc(C(N)=O)cc1,32µM*,i,-36%,-73%
COc1ccc(C=Nn2c(-c3n[nH]c4c3CCC4)n[nH]c2=S)cc1OCc1ccccc1,i,·,·,·
COc1ccc(Cl)cc1S(=O)(=O)Nc1noc2ccccc12,i,i,10µM*,-13%
COc1ccc(-c2nc(CSCC(=O)N3CCc4ccccc4C3)c(C)o2)cc1OC,i,i,?,3%
CC1(C)OB(c2cnc(C#N)nc2)OC1(C)C,·,·,·,0%
O=C(CSC1=NS(=O)(=O)c2ccccc21)Nc1ccccc1,i,i,35µM*,?
N#Cc1ccc(OS(=O)(=O)c2ccc(-c3ccon3)s2)cc1,i,i,13µM*,7%
COc1cc(C(O)c2nc(-c3ccccc3OC)cs2)ccc1F (stereo unspecified),i,i,18µM*,?
Cc1ccc(-c2csc(NC(=O)c3c(C)noc3C)n2)s1,·,i,11µM*,-9%
O=C(CSc1nnc(-c2cc3ccccc3cc2O)n1Cc1ccco1)N1CCc2ccccc2C1,16µM*,i,-20%,9%
COc1ccc2c(c1)N[C@@](CCNC=O)(c1[nH]c3ccccc3c1CCNC=O)C2=O,i,·,·,·
O=c1n(Cc2ccccc2)nc2n1-c1ccccc1OC2,i,i,?,·
COc1ccc(/C=C2\C(=O)ON=C2c2ccccc2)cc1,i,i,?,14%
SMILES,FUS suppressor,Abeta rescue,TDP-43 yeast inh,aSyn yeast inh
Cc1ccc(N2C(=O)c3ccc(N)cc3C2=O)cc1C,i,i,11µM*,2%
O=C(Cc1cccc(F)c1)NO,·,·,·,2%
Cc1cccc(-n2c(=O)c3ccccc3n(Cc3ccccc3)c2=O)c1,i,i,22µM*,·
Nc1nc(SCC(=O)N2N=C3/C(=C\c4ccco4)CCCC3C2c2ccco2)n[nH]1 (stereo unspecified),32µM*,i,-8%,10%
COc1ccc(NC(=O)c2cc(-c3ccc(F)cc3OC)n[nH]2)c(OC)c1,i,i,20%,-7%
Cc1ccc(-c2nonc2NC(=O)c2ccco2)cc1,i,·,25µM*,-12%
O=C(O)c1cccnc1SCc1cccc(Cl)c1,i,i,35µM*!,9%
COc1cccc(/C=C/c2nc(C#N)c(N3CCCCC3)o2)c1,i,i,16µM*,·
Cc1ccc(NC(=O)CSc2nc(=O)cc(N)n2-c2ccccc2)cc1,?,i,6%,3%
Cc1cc(C)c(/C=C(\C#N)C(N)=S)c(C)c1,i,i,11µM*,27%
CCOC(=O)c1c(C)n(C)c2ccc(OCC(O)CN3CCCCCC3)cc12 (stereo unspecified),i,i,-13%,2%
Cc1cccc(-c2nnc3n2N=C(c2ccccc2Br)CS3)c1,i,i,20µM*,7%
O=C(Nc1nc(-c2cc3ccccc3oc2=O)cs1)c1ccco1,i,i,3.5µM*,-8%
CCc1nn2c(=O)cc(COC(=O)Cc3ccccc3)nc2s1,i,i,11%,·
CCN1CCCC1CN(Cc1cc2cc(C)ccc2[nH]c1=O)C(=O)Nc1ccccc1OC (stereo unspecified),22µM*,i,-6%,-1%
O=C(NCCc1ccccc1)OCc1cn(-c2ccc(F)c(F)c2)nn1,i,·,·,·
COCCCNC(=O)C[C@H]1C[C@@]2(C(=O)OC)C(=C[C@H](C3CCCC3)O[C@@H]2C)N(CCc2ccc(OC)c(OC)c2)C1=O,i,·,·,·
COc1ccc(C2SCCN2C(=S)Nc2cccc(Cl)c2)cc1 (stereo unspecified),·,i,18µM*,19%
COc1ccc(Nc2nc3cc(-c4ccsc4)sc3c(=O)n2C)cc1OC,28µM*,i,?,16%
CCc1c(-c2ccccc2)nc2ccccc2c1C(=O)NCCc1ccccc1,i,i,33%,·
COC(=O)CSC1=NS(=O)(=O)c2ccccc21,·,i,?,?
O=C(C[C@H]1C/C=C\C[C@H](Cc2ccc(F)cc2)C(=O)O[C@@H](c2ccccc2)CNC1=O)N[C@H](CO)Cc1ccccc1,28µM*,i,10%,1%
COc1ccccc1N1CCN(C(=O)c2cc3c(s2)CCCCC3)CC1,i,i,22µM*,2%
COc1ccccc1N1CCN(C(=O)c2nc(SC)ncc2Cl)CC1,i,i,35µM*,·
O=C(Nc1ccc(F)cc1)OCCCN1C(=O)CCC12CCCCC2,i,·,·,·
SMILES,FUS suppressor,Abeta rescue,TDP-43 yeast inh,aSyn yeast inh
O=C(/C=C/c1ccc(Cl)cc1Cl)N1CCN(c2ccccc2[N+](=O)[O-])CC1,i,i,13µM*,?
COc1ccc(Nc2nc(N)nc(CSC(=S)N3CCN(C)CC3)n2)cc1,i,i,1%,-6%
Nc1cc(C(=O)c2ccccc2)ccc1[N+](=O)[O-],i,i,8.9µM*,0%
Cc1ccc(-c2nc3cccnc3o2)cc1NC(=O)COc1ccc(C(C)(C)C)cc1,32µM*,i,?,-11%
N/C(=N\OC(=O)c1ccc(Br)cc1)c1cccc([N+](=O)[O-])c1,i,i,10µM*,-17%
CCOc1ccc(-c2cn(-c3ccc(OC)cc3)c(SC)n2)cc1,i,i,13µM*,7%
